# Compounds with a hit are over-represented: about 28% of the library has one in this group of screens.
# CYP2C19 inhib = blocks human cytochrome P450 2C19. CYP2C19 Supersomes, luciferin-H EGE luminescence, 30 min. inhibition, % at 5 µM. hit rate 21% among 96,000;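 active = CYP2C19 inhibition above a set limit at 5 µM in the primary screen, cut at about 50% in these data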;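 also: plate controls were negative control wells for no effect and 2.5 mM tranylcypromine positive control for full effect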
# Target sequence (P33261 whole entry, looked up): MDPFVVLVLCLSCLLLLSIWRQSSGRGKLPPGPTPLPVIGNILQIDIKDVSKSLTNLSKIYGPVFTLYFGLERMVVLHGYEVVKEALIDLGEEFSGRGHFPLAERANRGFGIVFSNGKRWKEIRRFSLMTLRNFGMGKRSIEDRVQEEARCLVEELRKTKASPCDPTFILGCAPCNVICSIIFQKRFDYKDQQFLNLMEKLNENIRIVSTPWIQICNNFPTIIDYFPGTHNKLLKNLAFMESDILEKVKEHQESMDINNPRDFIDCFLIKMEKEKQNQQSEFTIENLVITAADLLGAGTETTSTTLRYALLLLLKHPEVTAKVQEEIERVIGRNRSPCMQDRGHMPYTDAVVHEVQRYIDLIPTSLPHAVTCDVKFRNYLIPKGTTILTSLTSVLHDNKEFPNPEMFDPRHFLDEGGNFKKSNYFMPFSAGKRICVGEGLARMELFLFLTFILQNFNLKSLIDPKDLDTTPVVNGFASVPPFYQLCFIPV
# Plk1 PBD FP = Plk1 (human) PBD binding inhibition; Plk1 PBD phosphopeptide binding, fluorescence polarization; hit rate 0.13% among 97,000; inhibition, %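 (tested at about 20 µM)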; P53350; in the data active = inhibition above about 34%, passing the limit was not always enough
# CYP2C9 inhib = blocks human cytochrome P450 2C9; P11712; inhibition, % at 5 µM; CYP2C9 Supersomes, luciferin-H conversion, luminescence; hit rate 20% among 96,000;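 active = blocking of liver enzyme CYP2C9 beyond about 50% at 5 µM, limit read from the data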
# PLK1 inh = PLK1 (human) kinase inhibition | recombinant PLK1 kinase, TR-FRET peptide phosphorylation | hit rate 0.53% among 97,000 | P53350 | inhibition, % at 10 µM | AID 619;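 active = inhibition of 50% or more in the single-concentration screen; inactive = inhibition below 50%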;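 also: 0% = DMSO max control and 100% = H-89 dihydrochloride min control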
# CYP2C9 activ = activators of human CYP2C9; P11712; recombinant CYP2C9, luciferin-H conversion, luminescence; active compounds read high; factor 1 = untreated enzyme, 0 = blocked; activation factor at 5 µM; hit rate 1.4% among 96,000; AID 1024;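 active = activation factor of 2 or more for CYP2C9 at a 5 µM dose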;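 also: 0 = sulfaphenazole-blocked wells and 1 = vehicle-only wells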
# CYP2C19 activ = increases human CYP2C19 enzyme activity. recombinant CYP2C19, luciferin-H EGE luminescence; active compounds read high; 0 = fully inhibited enzyme, 1 = untreated enzyme. activation factor at 5 µM. 96,000 tested, under 10 active. AID 1025;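 active = activation factor of at least 2 at 5 µM in the primary screen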;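 also: 0 = wells with 2.5 mM tranylcypromine and 1 = vehicle-only wells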
# Numbers without * were called inactive; / = not tested or not shown.
SMILES,CYP2C19 inhib,Plk1 PBD FP,CYP2C9 inhib,PLK1 inh,CYP2C9 activ,CYP2C19 activ
OC(c1ccc2c(c1)OCO2)c1nccc2ccccc12 (configuration not stated),95*,-7,-74,-15,1.7,0
Cc1c(Cl)cccc1Nc1nc(N)nc(CN2CCCCCC2)n1,1,-1,-4,-5,1,1
CC(=O)OC1CC(C)N(C(=O)c2ccccc2)c2ccc(C)cc21 (configuration not stated),85*,-16,11,-3,0.9,0.1
COc1ccccc1N1CCN(C(=O)COc2ccc(C)cc2Br)CC1,50,-27,9,-5,0.9,0.5
CN(C(=O)c1ccc2c(=O)n3c(nc2c1)CCCCC3)c1ccccc1,/,3,/,-6,/,/
Clc1ccc(OCCCNCc2ccccc2)c(Br)c1,63*,2,2,-9,1,0.4
O=C(CSc1cn(CCNC(=O)c2cccs2)c2ccccc12)NC1CCCCC1,59*,12,92*,-3,0.1,0.4
CC1CCN(C(=O)COC(=O)c2ccc(Br)o2)CC1,60*,1,3,-9,1,0.4
O=c1[nH]c2ccccc2n1Cc1ccc(Cl)cc1,73*,11,24,-4,0.8,0.3
Cc1ccc(S(=O)(=O)NC(C)(C)CSc2nncn2N)cc1,59*,-15,-10,-13,1.1,0.4
COCCOC(=O)C1=C(C)NC(=O)N(C(C)=O)C1c1ccc(Cl)cc1 (configuration not stated),58*,-10,66*,1,0.3,0.4
O=C(Nc1cccc(C(=O)N2CCOCC2)c1)c1cncc(Br)c1,-12,-12,-17,-11,1.2,1.1
COc1ccc(OC)c(S(=O)(=O)N2CCC(C(=O)Nc3cccc(C)c3C)CC2)c1,10,2,-154,-2,2.5*,0.9
COc1cc(OC)c(OC)cc1NC(=O)CC1COc2ccccc2O1 (configuration not stated),/,8,/,-5,/,/
CCCCNC(=O)CSc1nc2ccccc2c(=O)n1Cc1ccc2c(c1)OCO2,84*,15,44,-13,0.6,0.2
Cc1ccc2nc(SCC(=O)N3CCCC3)[nH]c2c1,17,7,-18,-2,1.2,0.8
CCOC(=O)c1c(NC(=O)C(C)N2CCN(C(=O)c3ccco3)CC2)sc2c1CCCC2 (configuration not stated),77*,6,100*,-8,0,0.2
O=c1c2ccccc2c2ccccc2c(=O)n1Cc1cccnc1,37,/,20,/,0.8,0.6
CCN(CC)c1ccc(NC(=O)CN2C(=O)CSc3ncccc32)c(C)c1,-22,-28,-16,-9,1.2,1.2
Cc1ccc(-c2nnc(C)c(N3CCOCC3)n2)cc1,12,1,1,-5,1,0.9
O=C(CSc1nc2ccccc2c(=O)n1NC(=O)c1ccccc1)c1ccccc1,33,-23,86*,-6,0.1,0.7
Cc1occc1C(=O)NNC(=O)C(c1ccccc1)c1ccccc1,20,2,41,-11,0.6,0.8
Cc1cc(C)c(S(=O)(=O)c2ccccc2C)c(Cl)n1,66*,-13,-256,14,3.6*,0.3
Cc1ccccc1-n1nnnc1-c1ccccc1,70*,10,27,-11,0.7,0.3
CC(=O)N1c2ccccc2C(=O)C1N1CCCCC1 (configuration not stated),44,/,-3,/,1,0.6
SMILES,CYP2C19 inhib,Plk1 PBD FP,CYP2C9 inhib,PLK1 inh,CYP2C9 activ,CYP2C19 activ
O=C(CCCCn1c(=O)[nH]c2ccccc2c1=O)NCCC1=CCCCC1,30,-6,29,0,0.7,0.7
CCn1c(C(O)c2ccc(C)cc2)nc2ccccc21 (configuration not stated),44,/,-5,/,1,0.6
COc1ccc(CNS(=O)(=O)c2ccc(OC)cc2)cc1,76*,18,-28,-8,1.3,0.2
COC(=O)c1c(CSc2ccc(C)c(C)c2)noc1C(=O)NCc1ccc(OC)cc1,65*,6,75*,-4,0.2,0.3
CN(Cc1ccccc1)C(=O)C1CCCN(Cc2ccc(Cl)cc2)C1 (configuration not stated),25,-4,12,-6,0.9,0.8
COc1ccc(-c2cc(N)n(CCC#N)n2)c(OC)c1,12,-8,-6,-11,1.1,0.9
O=C(Oc1ccc(-c2cnc3ccccc3n2)cc1)c1ccco1,33,-11,10,-10,0.9,0.7
CC(C)(C)c1ccc(OCCC(=O)NC2=NCCS2)cc1,12,-39,-11,-8,1.1,0.9
Cc1ccc(S(=O)(=O)Nc2ccccc2-c2ccccc2)cc1,58*,-30,49,-10,0.5,0.4
CCCN(CCC)S(=O)(=O)c1cc(Br)cc2c1N(C(=O)CC)CC2,9,/,42,/,0.6,0.9
CC(C)(C)c1cc(C(=O)N2CCN(c3ncccn3)CC2)ccn1,11,-2,10,-12,0.9,0.9
CN(CC(=O)NCc1cccs1)S(=O)(=O)c1cccc2nsnc12,83*,1,-25,5,1.2,0.2
Cc1cc(C)c(C)c(S(=O)(=O)Nc2ccccc2C(=O)NCCCn2ccnc2)c1C,99*,/,98*,/,0,0
Cc1ccc(-n2c(SCC(=O)Nc3cc(C)on3)nc3c([nH]c4ccccc43)c2=O)cc1,1,-12,26,-13,0.7,1
Cc1ccc2oc3nc(C)c(C(=O)O)cc3c(=O)c2c1,60*,3,31,-4,0.7,0.4
COc1ccc(S(=O)(=O)N2CCN(c3c(C)cccc3C)CC2)cc1OC,99*,-15,94*,-5,0.1,0
Cn1c2ccccc2c2ncn(CCC3=CCCCC3)c(=O)c21,71*,8,84*,-7,0.2,0.3
CCc1ccc2[nH]c(=O)c(CN(CCN3CCOCC3)C(=O)Nc3ccccc3F)cc2c1,50,/,52*,/,0.5,0.5
COC(=O)c1nn(-c2cccc(C(F)(F)F)c2)c(=O)cc1Sc1ccccn1,56*,-9,70*,-10,0.3,0.4
